HTR5A inv ag – inverse agonist of human HTR5A in OPRM1-OPRD1 counter-screen; P47898; HTR5A cell line, luminescence, inverse agonism; inhibition, % at 9.3 µM; actives 0.083% (n = 340,000); AID 504634; in the data active = inhibition mostly above about 23%, no sharp cut-off; inactive = mostly below about 18%;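 also: 0% = cells with DMSO and 100% = no-cell wells with DMSO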
OPRM1-OPRD1 inv – inverse agonists of human mu-delta opioid receptor heterodimerization; cell-based MOR-DOR heterodimer luminescence, inverse agonism; AID 504357; actives 0.21% (n = 340,000); inhibition, % at 9.3 µM; P35372+P41143; in the data active = inhibition above about 22%, passing the limit was not always enough;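 also: 0% = cells with DMSO and 100% = wells without cells with DMSO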
HTR5A ag – HTR5A agonism, opioid heterodimer counter-screen; activation, % at 9.3 µM; AID 504692; actives 0.61% (n = 340,000); HTR5A agonist assay, luminescence, cell-based; P47898; in the data active = activation mostly above about 9.5%, no sharp cut-off; inactive = mostly below about 7.6%;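 also: 0% = cells with vehicle only and 100% = reference agonist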
MOR-DOR ag-1 – agonists of human mu-delta opioid receptor heterodimerization | actives 0.3% (n = 340,000) | P35372+P41143 | activation, % at 9.3 µM | cells, OPRM1-OPRD1 heterodimerization, luminescence | AID 504326;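 also: 0% = vehicle-treated cells and 100% = reference agonist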
MOR-DOR ag-2 – promotes OPRM1-OPRD1 heterodimerization in HTR5A counter-screen | shares compounds with HTR5A ag | actives 13% (n = 800) | U2OS counter-screen cells, complementation luminescence, 3 h | AID 504913 | activation, % at 9.3 µM
HTR5A ag confirm – HTR5A (human) agonism, confirmation | actives 17% (n = 800) | shares compounds with HTR5A ag | activation, % at 9.3 µM | HTR5A agonist cell assay, luminescence; in the data active = activation above about 17%;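 also: 0% = cells with vehicle only and 100% = full reference agonist response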
An asterisk follows results filed as active; · = no result given; ! = not active in a repeat. An excerpt weighted towards active compounds, which were near 1.1% of everything screened. Rule as the data show it, unless noted: active = activation above about 18%; inactive = the rest.

SMILES	HTR5A inv ag	OPRM1-OPRD1 inv	HTR5A ag	MOR-DOR ag-1	MOR-DOR ag-2	HTR5A ag confirm
Cc1[nH]nc(-c2ccc(OCc3cnn(-c4ccccc4)c3)c(C)c2O)c1Oc1ccccc1	-27	-64	22*	14	19*	10
COc1cccc(N2CCN(CC(=O)NC(=O)NC3CCCCC3)CC2)c1	-14	0	9	0	·	·
COc1ccc(N(Cc2ccccc2)S(=O)(=O)c2cccc(C(=O)Nc3ccccn3)c2)cc1	-48	15	19*	-4	4	1
CC(C)(C)Cc1nnc(NC(=O)c2ccco2)s1	-6	11	2	-2	·	·
O=C(ONC1=NCCCCC1)c1ccc(Cl)cc1	-65	-72	25*	14	4	0
CCN1CCN(c2cc(-c3ccccc3)nc3cc(-c4cccc(F)c4)nn23)CC1	-8	-45	14*	10	11	-3
COC(=O)N1CCc2c(sc(NC(=O)C3COc4ccccc4O3)c2C(N)=O)C1 (configuration not stated)	-169	2	61*	0	3	43*
Cc1ccc(NC(=S)NCCc2ccccc2)c(C)c1	4	10	3	-2	·	·
Cn1ccnc1SCC(=O)Nc1cccc(C(F)(F)F)c1	3	4	0	-1	·	·
COc1ccc(C2Nc3ccccc3C(=O)N2c2ccccc2)cc1COc1ccccn1 (configuration not stated)	11	9	5	-2	·	·
c1ccc(-c2ccc(CN3C[C@@H]4C(c5ccccc5)C5(c6cccnc6)CC4(C5)[C@H]3c3ccccc3)cc2)cc1 (some centres not stated)	-22	-2	3	0	·	·
COc1cccc(C(=O)COC(=O)CCCC(=O)NC2CCCCC2)c1	-19	13	0	-2	·	·
CN(C)S(=O)(=O)c1ccc(NC(=O)COc2cccc3c2OC(C)(C)C3)cc1	-104	6	24*	-1	4	46*
CSc1ccccc1NC(=O)CN1C(=O)C2CC=CCC2C1=O (configuration not stated)	6	6	-1	-1	·	·
CN(C)/C=C1/N=C(c2ccccc2)OC1=O	-6	3	2	-1	·	·
O=C(NCc1ccccc1)c1ccc(F)c(F)c1	-36	0	14*	0	0	-2
COc1ccc2c(c1)[nH]c1c(=O)n(N)cnc12	-22	2	0	0	·	·
N#CCCN(C(=O)c1cc2c(s1)-c1ccccc1S(=O)(=O)C2)c1ccccc1	-14	2	-2	0	·	·
CN(C)CCCN(C(=O)CCS(=O)(=O)c1ccccc1)c1nc2cc3c(cc2s1)OCO3	-8	11	15*	-2	4	-1
O=C(Nc1ccc(Nc2ccccc2)cc1)c1c(Cl)cccc1Cl	28	-1	-2	0	·	·
O=C1NC(c2ccccc2)=C(c2ccc3ccccc3n2)C(c2ccccc2)N1 (configuration not stated)	3	-2	-1	0	·	·
CC(C)C1NC(=S)N(Cc2ccccc2)C1=O (configuration not stated)	9	9	-2	-1	·	·
Cc1nn(-c2ccccc2)c(Cl)c1C(=O)NCCN(C)C	-6	-4	15*	1	0	1
CCN1C(=O)C(CC(=O)Nc2ccc(F)cc2)N(Cc2ccco2)C1=S (configuration not stated)	6	13	-3	-3	·	·
CC(C)(C)n1nnnc1C(c1ccc(Cl)cc1)N1CCCc2ccccc21 (configuration not stated)	14	13	3	-2	·	·
SMILES	HTR5A inv ag	OPRM1-OPRD1 inv	HTR5A ag	MOR-DOR ag-1	MOR-DOR ag-2	HTR5A ag confirm
Cc1ccc(C(C)(C)C)cc1S(=O)(=O)Nc1cccc(C(=O)N2CCN(c3ccccn3)CC2)c1	-21	-10	9	2	·	·
O=C1C(Cl)=C(N2CCOCC2)C(=O)N1c1cccc(C(F)(F)F)c1	-10	-2	14*	0	2	6
O=C(COC(=O)c1ccccc1[N+](=O)[O-])NNC(=O)c1cccs1	-3	7	16*	-1	0	0
CC1CCCCN1Cc1c(C#N)c2ccccc2n1C (configuration not stated)	-57	-21	21*	4	3	2
CN(C)Cc1nc2ccccc2c(=O)n1Cc1nc(-c2cc3ccccc3o2)cs1	-49	-41	17*	8	6	5
Cc1ccc(S(=O)(=O)/N=C2\C=C(Nc3ccc(O)cc3)C(=O)c3ccccc32)cc1	-7	-64	0	16	·	·
O=C(Oc1c(Cl)cc(Cl)c2cccnc12)c1ccco1	0	-26	26*	4	4	0
Cc1nn(Cc2ccc(F)cc2)c2sc(C(=O)Nc3nccs3)cc12	-57	-66	21*	9	4	0
CCNC(=O)c1ccc(-n2nc(C(F)(F)F)c3c2CCCC3)cc1	-79	4	16*	-1	1	36*
CC(C)N1CCc2c(sc(NC(=O)c3ccc4ccccc4c3)c2C(N)=O)C1	-27	-17	18*	3	4	18*
O=C(CN1CCN(Cc2ccc(F)cc2Cl)C1=O)NCCc1ccccc1	-46	5	16*	-1	9	3
Cc1noc(C)c1C(=O)OCC(=O)Nc1ccccc1C(=O)NC(C)c1ccccc1 (configuration not stated)	-6	-7	17*	1	1	0
O=C(NCCc1c[nH]c2ccccc12)C(=O)NCC(c1ccco1)N1CCN(c2ccc(F)cc2)CC1 (configuration not stated)	-166	1	47*	0	6	56*
COCCNc1nnc(SCC(=O)NC2CCCCC2)s1	-15	0	6	0	·	·
Cc1c(N=C/C=C2/N(C)c3ccccc3C2(C)C)c(=O)n(-c2ccccc2)n1C	-85	-1	22*	0	0	29*!
O=S(=O)(c1cccc(NC(=S)N2CCN(c3cccc(Cl)c3)CC2)c1)C(F)F	-43	-92	15*	13	31*	2
CCc1cc2ccccc2nc1SCC(=O)Nc1cc(C)on1	-14	-15	26*	3	3	4
O=C1CCCCC1CCc1ccncc1 (configuration not stated)	9	12	-2	-2	·	·
COc1ccc(CN(C(=O)CSc2nnc(-c3ccc(F)cc3)o2)c2ccc(F)cc2)cc1	-18	-14	7	3	·	·
CCOc1ccccc1NC(=S)N(CCOC)C1CCN(C(C)=O)CC1	12	5	15*	-1	3	-1
Cc1nn(-c2ccc(Cl)cc2)c2sc(C(=O)N3CCN(c4ccccn4)CC3)cc12	-56	14	22*	-3	1	-1
CCCCOc1ccc(OCCNC(=O)C2CCCN2C(=O)Nc2ccccc2)cc1 (configuration not stated)	-50	-5	17*	1	14	-2

Screening results: PubChem, The Scripps Research Institute Molecular Screening Center
